Hits are enriched below; roughly 1.4% of the tested compounds scored in any of these assays.
ASM inhibitor = blocks human secretory acid sphingomyelinase | P17405 | placental ASM, HMU-PC fluorogenic substrate, 60 min | Potency, µM (top dose mostly 57.5 µM), inactives show at the highest dose activity change, negative = inhibition, most hits filed as inhibitors | 340,000 tested, 0.006% active | AID 504937; also: potency is read from the fitted curve at half-maximal effect
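qHTS format. ASM enzyme prepared from human placenta hydrolyses the fluorogenic substrate HMU-PC0 (9 uM final) over 60 min at 37 °C after a 10 min compound preincubation.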
uPA generation = cell surface uPA generation inhibition | cell surface uPA generation assay, qHTS | Potency, µM (top dose mostly 38.3 µM), for the others: at the top dose activity change, negative = inhibition, actives largely listed as inhibitors | 330,000 tested, 0.31% active; active = well fitted inhibition curve with a large enough effect; inconclusive = small, poorly fitted or top-dose-only effect; inactive = no such curve, though single readings can be large or run the other way; tested in mouse RAW 264.7 cells; also: potency is read from the fitted curve at half-maximal effect; % is scaled to controls: 0 for no effect and ±100 for the full control effect; nearly all actives have a fitted effect of over 55% in size
p53 reactivation = re-activators of mutant p53; H1299 p53-A138V BP100-luciferase reporter, luminescence, 24 h; Potency, µM (doses to about 92.2 µM), inactives show at the highest dose activity change, positive = activation, most hits filed as activators; 320,000 tested, 0.063% active; AID 504706; also: potency is read from the fitted curve at half-maximal effect; % of control where 0% means no effect; nearly all actives have a fitted effect of over 45% in size
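p53-null H1299 cells stably carrying temperature-sensitive p53-A138V and a BP100-luciferase reporter were pinned with compounds (4-point, 1:5 series) and held 24 hrs at 37 deg C. Luminescence was read 10 min after detection reagent.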
MmCpn inh = M. maripaludis TRiC chaperonin inhibition. purified Mm-Cpn ATPase, ADP Transcreener TR-FRET. Potency, µM (doses to about 76.9 µM), for the others: top-dose activity, negative = inhibition, hits mostly inhibitors. 330,000 tested, 0.031% active. AID 504842; also: potency is read from the fitted curve at half-maximal effect; % is scaled to controls: 0 for no effect and ±100 for the full control effect; nearly all actives have a fitted effect of over 80% in size
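Quantitative HTS used 25 nM Mm-CPN and 10 uM ATP in magnesium/KCl Tris buffer, pH 7.4, with 1 mM DTT. Hydrolysis ran 30 min at 37°C; ADP was read by HTRF.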
KCNH2 3.1 inh = blocks the human KCNH2 3.1 channel isoform | 340,000 tested, 0.95% active | activity change, % (tested at about 1.8 µM) | U2OS KCNH2 3.1, thallium flux FluxOr; stronger effect = lower value;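 active = maximum activity change below -70%; inconclusive = maximum activity change from -70% to -50%; inactive = maximum activity change above -50%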;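 also: thallium influx rate constant from kinetic fluorescence after stimulation buffer; % is scaled to controls: 0 for no effect and ±100 for the full control effect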
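FluxOr-based Tl+ influx in U2OS cells transduced with KCNH2 3.1 virus; rate constants normalized to DMSO controls.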
hERG WT inh = inhibitors of human wildtype KCNH2 potassium channel; AID 720551; U2OS, BacMam KCNH2, thallium flux FluxOr; stronger effect = lower value; activity change, % at 1.84 µM; Q12809; 340,000 tested, 0.37% active;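 active = maximum activity change below -70%; inconclusive = maximum activity change between -70% and -50%; inactive = maximum activity change above -50%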; also: % is scaled to controls: 0 for no effect and ±100 for the full control effect
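U2OS cells were transduced with wild-type KCNH2 virus (2.03 x 10^8 / mL) for 4 h at room temperature, then cultured overnight at 37 C. Thallium flux was read with FluxOr dye. Rate constants were normalized to DMSO controls.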
Numbers without * were called inactive; [ ] = another dose, or the depositor's remark. Unless noted, calls follow the shape of the dose curve; as a rule, active = well fitted curve in the direction sought with a large enough effect; inconclusive = small, poorly fitted or top-dose-only effect, or another doubt; inactive = no such curve, though single readings can be large; an effect the other way counts as inactive or inconclusive.

Screening COCc1c(C(=O)NCC(c2ccco2)N2CCCC2)oc2ccccc12 (stereo not given) returned KCNH2 3.1 inh 6.1 and hERG WT inh 12.5.
CCOc1ccc(NC(=O)CN(c2ccc(OC)cc2)S(=O)(=O)c2cccs2)cc1 was read as ASM inhibitor 1.4%, uPA generation 1.4%, p53 reactivation 12.4%, MmCpn inh -0.3%, KCNH2 3.1 inh -44.1 and hERG WT inh 2.0.
Screening CN1CCN(c2ccc(NC(=S)NC(=O)c3cccc4ccccc34)cc2)CC1 returned ASM inhibitor -6.9%, uPA generation inconclusive, p53 reactivation inconclusive, MmCpn inh 1.1%, KCNH2 3.1 inh -79.4* and hERG WT inh 17.3.
For O=C(Nc1nc2ccccc2[nH]1)c1ccc(Cl)c([N+](=O)[O-])c1 the results were ASM inhibitor 1.4%, uPA generation -2.6%, p53 reactivation 4.0%, MmCpn inh 0.3%, KCNH2 3.1 inh 9.2 and hERG WT inh -3.4.
`CCOC(=O)CC(=O)CSc1nc2c(cc1C#N)CCCCCC2` gave ASM inhibitor 60.9%, uPA generation 1.2%, p53 reactivation 4.8%, MmCpn inh -6.0%, KCNH2 3.1 inh -12.9 and hERG WT inh -115.8*.
Screening Cc1nn(Cc2c(Cl)cccc2Cl)c(C)c1NC(=O)c1cc(C(C)C)on1 returned ASM inhibitor 1.7%, uPA generation 3.16µM*, p53 reactivation inconclusive, MmCpn inh -1.3%, KCNH2 3.1 inh 10.3 and hERG WT inh -4.1.
For CCn1cc(C2=NC(C)CO2)c2ccccc21 (stereo not given) the results were ASM inhibitor 0.9%, p53 reactivation 6.8%, MmCpn inh 0.7%, KCNH2 3.1 inh -70.6* and hERG WT inh -7.2.
COc1cc(N=Nc2ccc3ccccc3c2)ccc1O was read as ASM inhibitor inconclusive, uPA generation 3.16µM*, MmCpn inh 3.4%, KCNH2 3.1 inh 12.4 and hERG WT inh -1.9.
For Oc1ccc(C[C@H]2CNC(=S)N2CC2CCCN2C[C@H](Cc2ccccc2)N2C[C@H](Cc3ccc(O)cc3)N(CC3CCCCCC3)C2=S)cc1 (stereo not given in full) the results were ASM inhibitor inconclusive, uPA generation inconclusive, KCNH2 3.1 inh -32.4 and hERG WT inh -19.4.
Screening N#Cc1nc(COc2ccc(Cl)cc2)oc1N1CCN(Cc2ccccc2)CC1 returned ASM inhibitor -4.2%, uPA generation 16.3%, p53 reactivation 1.5%, MmCpn inh -1.5% and hERG WT inh -5.3.
`NC(=O)c1ccccc1NC(=O)c1cc(S(=O)(=O)N2CCCCC2)ccc1N1CCOCC1` gave ASM inhibitor 10.3%, uPA generation 23.0%, p53 reactivation -8.6%, MmCpn inh 0.3%, KCNH2 3.1 inh -29.3 and hERG WT inh 5.5.
`COc1ccc(C(=O)OCC(=O)NC2CC2)cc1OC` gave ASM inhibitor -0.9%, uPA generation 7.1%, p53 reactivation 2.2%, MmCpn inh -1.2%, KCNH2 3.1 inh 18.5 and hERG WT inh 1.4.
Screening C/C(=N\NC(=S)NCc1ccccc1)c1ccccc1 returned ASM inhibitor -3.0%, uPA generation 1.0%, p53 reactivation inconclusive, MmCpn inh -0.8%, KCNH2 3.1 inh 5.7 and hERG WT inh inactive.
Screening COc1cc(NC(=O)C(C)C)ccc1NC(=O)c1cc2ccccc2o1 returned ASM inhibitor 21.4%, uPA generation 14.1µM*, MmCpn inh -1.5%, KCNH2 3.1 inh -3.2 and hERG WT inh 4.6.
Screening CCOC(=O)Cc1csc(NC(=O)CCN2C(=O)c3ccccc3C2=O)n1 returned ASM inhibitor -4.1%, uPA generation -15.1%, p53 reactivation -1.9%, MmCpn inh -9.6%, KCNH2 3.1 inh -213.0* and hERG WT inh -6.3.
For CCOC(=O)N1CCC2CC1c1cc(-c3cccc(OC)c3)ccc12 (stereo not given) the results were ASM inhibitor -2.0%, uPA generation -4.2%, KCNH2 3.1 inh -14.9 and hERG WT inh -115.5*.
Screening CN(C)S(=O)(=O)Nc1cccc(-c2cn3c(n2)SCC3)c1 returned ASM inhibitor 3.5%, uPA generation -15.0%, p53 reactivation 5.7%, MmCpn inh 1.2%, KCNH2 3.1 inh -106.3* and hERG WT inh 31.8.
